These entries were drawn from the full list.
TNAP inh Pi: blocks human TNAP phosphate release | P05186 | purified TNAP, pNPP, malachite green phosphate absorbance | inhibition, % at 20 µM | 21,000 tested, under 10 active | AID 614
Target sequence (P05186 whole entry, looked up): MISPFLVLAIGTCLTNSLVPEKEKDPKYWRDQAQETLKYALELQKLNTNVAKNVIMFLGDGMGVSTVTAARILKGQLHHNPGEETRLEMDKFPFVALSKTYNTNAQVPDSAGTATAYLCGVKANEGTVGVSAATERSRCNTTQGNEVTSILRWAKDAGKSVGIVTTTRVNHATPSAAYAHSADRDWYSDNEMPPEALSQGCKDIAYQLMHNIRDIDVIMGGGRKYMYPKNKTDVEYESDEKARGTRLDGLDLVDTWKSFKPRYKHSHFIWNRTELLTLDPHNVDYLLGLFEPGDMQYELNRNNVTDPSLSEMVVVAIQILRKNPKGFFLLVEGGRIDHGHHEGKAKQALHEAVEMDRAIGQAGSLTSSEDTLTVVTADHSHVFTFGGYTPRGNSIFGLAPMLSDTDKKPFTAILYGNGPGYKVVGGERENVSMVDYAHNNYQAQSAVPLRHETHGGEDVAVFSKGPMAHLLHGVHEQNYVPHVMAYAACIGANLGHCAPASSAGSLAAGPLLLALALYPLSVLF
TNAP pNPP inh: human TNAP inhibition, p-nitrophenol detection | 21,000 tested, under 10 active | inhibition, % at 20 µM | P05186 | purified TNAP, pNPP hydrolysis, absorbance 405 nm;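 also: 0% = DMSO only wells and 100% = 1 mM levamisole wells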
Starred values were filed as active, the others as inactive.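 The calls were made as follows: active = inhibition above 50% at the 20 µM single-dose screen; inactive = the rest.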

For Cc1cc(N2CCCC2=O)c(N)cc1N the results were TNAP inh Pi 8 and TNAP pNPP inh 6.
Screening Clc1ccc(NC2=NCCCCC2)cc1 returned TNAP inh Pi 3 and TNAP pNPP inh 6.
For CC(=O)c1c(C(C)=O)c(C)n(NC(=O)c2ccncc2)c1C the results were TNAP inh Pi 3 and TNAP pNPP inh 1.
Screening Cc1cc2nc(NC3=NCN(Cc4ccc5c(c4)OCO5)CN3)nc(C)c2cc1C returned TNAP inh Pi 12 and TNAP pNPP inh 4.
For CC1(c2cccs2)CC(c2cccs2)=C(C#N)C(=O)N1 (configuration not stated) the results were TNAP inh Pi 7 and TNAP pNPP inh -2.
For [N-]=[N+]=CC(=O)c1ccnc(C(=O)C=[N+]=[N-])c1 the results were TNAP inh Pi 4 and TNAP pNPP inh 1.
Screening CCc1ccccc1NC(=O)CN1CCC(NC(=O)COC)CC1 returned TNAP inh Pi 6 and TNAP pNPP inh 1.
Screening Cc1nn(CCc2nc(-c3ccco3)cs2)c2[nH]c(=O)cc(C(F)(F)F)c12 returned TNAP inh Pi -8 and TNAP pNPP inh 5.
`COCCOc1ccc(C(F)(F)F)cc1Nc1nc2ccccc2o1` gave TNAP inh Pi 7 and TNAP pNPP inh -2.
For COc1ccccc1CN1CCN(C(CC(C)C)c2nnnn2Cc2cccs2)CC1 (configuration not stated) the results were TNAP inh Pi 5 and TNAP pNPP inh 0.
For Cc1occc1-c1nnc(SCC(=O)c2cc3ccccc3oc2=O)o1 the results were TNAP inh Pi -2 and TNAP pNPP inh 5.
`Cc1ccnc(N2CCC(C(=O)Nc3cccc(C(F)(F)F)c3)CC2)n1` gave TNAP inh Pi 5 and TNAP pNPP inh 2.
For COc1cc(NS(C)(=O)=O)c(OC)cc1NC(=O)c1ccccc1 the results were TNAP inh Pi 8 and TNAP pNPP inh 5.
For OC(CN1CCN(c2cccc(C(F)(F)F)c2)CC1)c1c[nH]c2ccccc12 (configuration not stated) the results were TNAP inh Pi 8 and TNAP pNPP inh 3.
Screening C#CCNc1nc(CC)nc2c1nnn2Cc1ccccc1F returned TNAP inh Pi 13 and TNAP pNPP inh -3.
For O=C1NCCN1C(=O)N(c1ccccc1)c1ccccc1 the results were TNAP inh Pi 9 and TNAP pNPP inh 1.
For OCCN1CCN(c2nc(-c3ccccc3)nc3c2oc2ccccc23)CC1 the results were TNAP inh Pi 0 and TNAP pNPP inh 7.
COc1ccc(C2(C(=O)N3CCOCC3)CCOCC2)cc1OC was read as TNAP inh Pi 8 and TNAP pNPP inh 3.
`CC(=O)NC(Cc1ccccc1C)C(=O)NC1CCN(c2c3c(nc4ncnn24)CCC3)CC1` (configuration not stated) gave TNAP inh Pi 11 and TNAP pNPP inh 5.
For COCCCn1cnc2c(c1=O)c1nc3ccccc3nc1n2CCc1ccccc1 the results were TNAP inh Pi -8 and TNAP pNPP inh 7.
For Cc1cccc2cc(C#N)c(NCCNS(=O)(=O)c3ccc4c(c3)OCCO4)nc12 the results were TNAP inh Pi -16 and TNAP pNPP inh -1.
CC(C)CCNC(=O)CN(Cc1ccc2c(c1)OCO2)C(=O)Cn1nnc(-c2cccs2)n1 was read as TNAP inh Pi 0 and TNAP pNPP inh 0.
Screening COC(=O)CCN(c1ccccc1)S(=O)(=O)c1ccc(OC)cc1 returned TNAP inh Pi -4 and TNAP pNPP inh -5.
For CCCCc1ccc(S(=O)(=O)Nc2cc(C)on2)cc1 the results were TNAP inh Pi 6 and TNAP pNPP inh -2.
`O=C(CCS(=O)(=O)c1ccc(Cl)cc1)OCC(=O)N1CCCCC1` gave TNAP inh Pi 0 and TNAP pNPP inh 0.
For Cc1ccc2[nH]c3c(c2c1)CN(C(=O)CN1CCN(c2ccccc2F)CC1)CC3 the results were TNAP inh Pi 6 and TNAP pNPP inh 0.
`COc1ccc(-c2c3c(=O)n(C)c(=O)n(C)c3cn2C2CCCCC2)cc1` gave TNAP inh Pi 7 and TNAP pNPP inh 6.
C=CCc1c(C)c(C#N)c2nc3ccccc3n2c1N1CCN(C)CC1 was read as TNAP inh Pi 7 and TNAP pNPP inh 1.
Screening CC(C)c1nc(N2CCOCC2)c(C#N)c2c1CCC2 returned TNAP inh Pi 14 and TNAP pNPP inh 9.
CC(=O)c1cccc(S(=O)(=O)N(CCCO)Cc2cc3ccc(C)cc3[nH]c2=O)c1 was read as TNAP inh Pi -15 and TNAP pNPP inh 4.
Screening CC1=C(C(=O)Nc2ccccc2C)C(c2ccc(C)o2)C2=C(CCCC2=O)N1 (configuration not stated) returned TNAP inh Pi -1 and TNAP pNPP inh -6.
Screening COc1ccc(OC)c(N(CC(=O)Nc2ccc3c(c2)OCCO3)S(C)(=O)=O)c1 returned TNAP inh Pi 6 and TNAP pNPP inh 4.
`CCCCn1c(N2CCC(Cc3ccccc3)CC2)nc2c1c(=O)[nH]c(=O)n2C` gave TNAP inh Pi 6 and TNAP pNPP inh -5.
CCn1c(=O)c(C2=NS(=O)(=O)c3ccccc3N2)c(O)c2ccccc21 was read as TNAP inh Pi 1 and TNAP pNPP inh -1.
Screening CS(=O)(=O)N(CC(=O)NCCC1=CCCCC1)c1ccc2c(c1)OCO2 returned TNAP inh Pi -4 and TNAP pNPP inh 3.
`CN(C)CCCN1C(=O)C(=O)/C(=C(/O)c2ccc3c(c2)OCO3)C1c1ccccn1` (configuration not stated) gave TNAP inh Pi 6 and TNAP pNPP inh -2.
`CC1(c2ccc(Cl)cc2)NC(=O)N(CC(=O)N2CCCC2)C1=O` (configuration not stated) gave TNAP inh Pi -4 and TNAP pNPP inh -9.
For Cn1c(=O)c2c(ncn2CC(=O)N2CCN(c3ccc(F)cc3)CC2)n(C)c1=O the results were TNAP inh Pi 7 and TNAP pNPP inh 2.
For CCCCOC(=O)Cn1c(=O)c2c(nc(Br)n2Cc2ccccc2)n(C)c1=O the results were TNAP inh Pi 11 and TNAP pNPP inh 3.
For Cc1ccc(C)c(N(CC(=O)NC2CCCCC2)C(=O)CCC(=O)Nc2ccccn2)c1 the results were TNAP inh Pi 11 and TNAP pNPP inh 6.
CCCn1c(SCC(=O)NCCc2ccc(Cl)cc2Cl)n[nH]c1=O was read as TNAP inh Pi 20 and TNAP pNPP inh 8.
`CCC(=O)OC1=C2C(=Nc3c(c(=O)n(C)c(=O)n3C)C2c2ccccc2)c2ccccc21` (configuration not stated) gave TNAP inh Pi -4 and TNAP pNPP inh 4.
Screening O=C(Nn1c(Cc2cccs2)nc2ccccc2c1=O)c1cccs1 returned TNAP inh Pi -17 and TNAP pNPP inh 2.
Screening CC(C)(C)Sc1nc(O)cc(=O)[nH]1 returned TNAP inh Pi 3 and TNAP pNPP inh -3.
Screening Cc1c(OC(=O)CNC(=O)OC(C)(C)C)ccc2c3c(c(=O)oc12)CCC3 returned TNAP inh Pi 11 and TNAP pNPP inh 2.
For O=C1NC2CCCCC2NC1CC(=O)N1CCN(c2ccccc2)CC1 (configuration not stated) the results were TNAP inh Pi 17 and TNAP pNPP inh 2.

Assay outcomes as filed in PubChem.
